From PubChem BioAssay (EPA / NIEHS) come the findings set out here.

In experiment [1] the target is Bile acid receptor (Homo sapiens) (UniProt Q96RI1). As to the kind of experiment: ATG_FXR_TRANS: Attagene TRANS-FACTORIAL HepG2 Assay for Farnesoid X Receptor (FXR) (AID 2282979; active = hit-call score of the fitted dose curve at least 0.9, where 1 is the maximum;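 note: hits raise reporter mRNA above DMSO so AC50 marks FXR activation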). Particulars: HepG2 Attagene TRANS FXR-GAL4 reporter transcription. In a few lines: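 HepG2 cells were transiently transfected with GAL4-UAS reporters driven by chimeric NR-Gal4 proteins and dosed for 24 h. Reporter mRNA was quantified by RT-PCR, fluorescent labelling, HpaI digestion and capillary electrophoresis, with gain of signal scored versus DMSO.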

Experiment [2] deals with Oxysterols receptor LXR-alpha (Homo sapiens) (UniProt Q13133). In words: ATG_LXRa_TRANS: Attagene TRANS-FACTORIAL HepG2 Assay for human Liver X Receptor alpha (LXRa) (AID 2282980; active = hit-call score of the fitted dose curve at least 0.9, where 1 is the maximum). The following applies: HepG2 Attagene TRANS reporter, LXRa transactivation. In a few lines:
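HepG2 cells transiently transfected with GAL4-UAS reporter units for chimeric NR-Gal4 proteins, exposed to chemicals for 24 h. Reporter mRNA quantified by RT-PCR and capillary electrophoresis; gain of signal fitted relative to DMSO.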

The target of experiment [3] is Hepatocyte nuclear factor 4-alpha (Homo sapiens) (UniProt P41235). In words: ATG_HNF4a_TRANS: Attagene TRANS-FACTORIAL HepG2 Assay for human Hepatocyte Nuclear Factor 4 alpha (HNF4a) (AID 2282982; active = hit-call score of the fitted dose curve at least 0.9, where 1 is the maximum). The following applies: HepG2 HNF4a transactivation reporter, mRNA readout. A digest of the protocol:
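In this trans-factorial format, a chimeric HNF4a-GAL4 fusion drives a GAL4-UAS reporter in transfected HepG2 liver cells. After 24 h treatment, reporter mRNA induction is measured by RT-PCR with capillary electrophoresis, relative to DMSO.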

Experiment [4] is described as follows: ATG_M_06_TRANS: Attagene TRANS-FACTORIAL HepG2 Assay for M06 Transcription Factor (Internal Marker) (AID 2282983; active = hit-call score of the fitted dose curve at least 0.9, where 1 is the maximum). The following applies: HepG2 Attagene TRANS M06 internal marker reporter. A digest of the protocol: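 mRNA levels of a reporter transcript, quantified as FAM fluorescence on capillary electrophoresis, served as readout. HepG2 cells expressing exogenous GAL4-chimera reporter constructs were exposed for 24 h. Gain of signal over DMSO was evaluated.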

Experiment [5] can be described thus: ATG_M_32_TRANS: Attagene TRANS-FACTORIAL HepG2 Assay for M32 Transcription Factor (Internal Marker) (AID 2282984; active = hit-call score of the fitted dose curve at least 0.9, where 1 is the maximum;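 note: transcript level of a background control reporter unit measured by RT-PCR and capillary electrophoresis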). The following applies: HepG2 Attagene TRANS M32 internal marker reporter. In a few lines:
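After 24 h dosing of transfected HepG2 cells, total RNA was reverse-transcribed, reporter sequences PCR-amplified, 6-FAM labelled by primer extension and HpaI-digested before capillary electrophoresis. Signal increase over DMSO was fitted.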

The target of experiment [6] is Nuclear receptor subfamily 4 group A member 2 (Homo sapiens) (UniProt P43354). As to the kind of experiment: ATG_NURR1_TRANS: Attagene TRANS-FACTORIAL HepG2 Assay for human Nuclear Receptor Related Protein 1 (NURR1) (AID 2282985; active = hit-call score of the fitted dose curve at least 0.9, where 1 is the maximum). The following applies: HepG2 Attagene TRANS reporter, mRNA readout. A digest of the protocol: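 Chimeric NR-Gal4 fusion activity measured in HepG2 after 24 h treatment. Reporter transcripts detected by RT-PCR and capillary electrophoresis fluorescence; positive-direction curve fitting against DMSO.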

Experiment [7] has as its target Transcriptional activator Myb (Homo sapiens) (UniProt P10242). As to the kind of experiment: ATG_Myb_CIS: Attagene CIS-FACTORIAL HepG2 Assay for human Myeloblastosis (Myb) Proto-Oncogene Transcription Factor (AID 2282986). The following applies: HepG2 Attagene CIS-FACTORIAL Myb reporter transcription; actives raise or lower the signal. A digest of the protocol: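 In this HepG2 transient-transfection format, cis-regulated reporter mRNA is quantified 24 h post-dosing by RT-PCR with capillary electrophoresis, fitted bidirectionally to DMSO baseline.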

Experiment [8] concerns the target Nuclear respiratory factor 1 (Homo sapiens) (UniProt Q16656). In words: ATG_NRF1_CIS: Attagene CIS-FACTORIAL HepG2 Assay for human Nuclear Respiratory Factor 1 (NRF1) Orphan Gene (AID 2282987). The following applies: HepG2 NRF1 cis-element reporter, Attagene multiplex; actives raise or lower the signal. A digest of the protocol: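 Using DMSO as baseline, gain- or loss-of-signal was fitted for reporter mRNA levels in HepG2 cells transiently transfected with cis-regulated reporter units. Samples were taken 24 h after dosing and read by RT-PCR with capillary electrophoresis.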

A short description of experiment [9]: ATG_NFI_CIS: Attagene CIS-FACTORIAL HepG2 Assay for human Nuclear Factor I (NFI) (AID 2282989). Particulars: HepG2 cis-regulatory reporter, NFI response element transcription; actives raise or lower the signal. A digest of the protocol: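 Cells: human liver HepG2, transiently transfected with promoter-regulated reporter transcription units. Exposure 24 h. Detection: fluorescent RT-PCR products separated by capillary electrophoresis, normalised to DMSO negative control.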

The target of experiment [10] is Myc proto-oncogene protein (Homo sapiens) (UniProt P01106). In words: ATG_Myc_CIS: Attagene CIS-FACTORIAL HepG2 Assay for human Myelocytomatosis (Myc) Proto-Oncogene Transcription Factor (AID 2282990). The following applies: HepG2, Attagene cis-reporter transcription factor activity; actives raise or lower the signal. A digest of the protocol: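 DMSO-normalised, bidirectionally fitted reporter mRNA signal. HepG2 cells transfected with cis reporter constructs, treated 24 h; transcripts detected by RT-PCR, 6-FAM primer extension and CE.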

A short description of experiment [11]: ATG_NRF2_ARE_CIS: Attagene CIS-FACTORIAL HepG2 Assay for human Nuclear Factor Erythroid 2 Related Factor 2 (NFR2) response to Antioxidant Response Elements (ARE) (AID 2282992). The following applies: HepG2 Attagene ARE/NRF2 reporter, transcription factor activity; actives raise or lower the signal. In a few lines:
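Endogenous transcription factor activity read out as reporter transcript levels (RT-PCR plus capillary electrophoresis, fluorescence) in transiently transfected HepG2 cells. Measured at 24 h after dosing; gain or loss of signal fitted versus DMSO.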

Experiment [12] is described as follows: ATG_Oct_MLP_CIS: Attagene CIS-FACTORIAL HepG2 Assay for human Octamer-Binding Transcription Factor (Oct) (AID 2282993). The following applies: HepG2 Attagene cis-factorial Oct reporter, mRNA; actives raise or lower the signal. A digest of the protocol:
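HepG2, transient MRTU transfection, cis promoter elements; 24 h dosing; RT-PCR/CE fluorescence read-out of reporter mRNA; fit both directions vs DMSO.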

Experiment [13] has as its target Cellular tumor antigen p53 (Homo sapiens) (UniProt P04637). In words: ATG_p53_CIS: Attagene CIS-FACTORIAL HepG2 Assay for human p53 Transcription Factor (AID 2282994). The following applies: HepG2 p53 cis-element reporter, Attagene mRNA; actives raise or lower the signal. A digest of the protocol: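 Endogenous p53 activity read in transiently transfected HepG2 from a cis-element-driven reporter transcript after 24 h exposure. RNA reverse-transcribed, PCR-amplified, fluorescently labelled and sized by capillary electrophoresis; gain or loss fitted against DMSO baseline.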

The nature of experiment [14]: BSK_3C_TissueFactor: BioMAP Diversity Plus: 3C Assay for Tissue Factor Biomarker Activity (AID 2282997). The following applies: BioMAP 3C HUVEC, tissue factor biomarker readout; actives raise or lower the signal. In a few lines:
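Tissue Factor measured by ELISA, 24 h after treatment of primary HUVEC in the BioMAP 3C setting.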

Experiment [15] in a line: BSK_3C_uPAR: BioMAP Diversity Plus: 3C Assay for Urokinase-type plasminogen activator receptor (uPAR) Biomarker Activity (AID 2282998). The following applies: BioMAP 3C HUVEC, uPAR biomarker ELISA; actives raise or lower the signal. In a few lines: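 A multiplexed primary-cell system built on human umbilical vein endothelium was used, with chemical present for 24 h before reading. Cell-surface uPAR was detected by ELISA; signal change in either direction counted against DMSO.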

Experiment [16] can be described thus: BSK_3C_VCAM1: BioMAP Diversity Plus: 3C Assay for Vascular cell adhesion molecule 1 (VCAM1) Biomarker Activity (AID 2282999). The following applies: BioMAP 3C HUVEC, VCAM1 ELISA, cytokine-stimulated; actives raise or lower the signal. In a few lines: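 Vascular primary endothelium (human umbilical vein) was exposed to chemicals and assayed 24 h later. VCAM-1 levels came from ELISA, with DMSO serving as baseline for bidirectional fitting.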

Experiment [17] can be described thus: BSK_4H_Eotaxin3: BioMAP Diversity Plus: 4H Assay for Eotaxin 3 Biomarker Activity (AID 2283000).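 For outcome: CCL26 protein level quantified by ELISA in parallel with SRB cytotoxicity check.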 Particulars: primary human endothelial cells (HUVEC); actives raise or lower the signal. A digest of the protocol: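 Eotaxin-3 (CCL26) levels were measured by ELISA in HUVEC primary cultures 24 h post-dosing. Gain or loss of signal was fitted in both directions, with DMSO serving as baseline and negative control.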

Experiment [18] concerns the target Glucocorticoid receptor (Homo sapiens) (UniProt P04150). In words: ATG_GR_TRANS: Attagene TRANS-FACTORIAL HepG2 Assay for human Glucocorticoid Receptor (GR) (AID 2282978; active = hit-call score of the fitted dose curve at least 0.9, where 1 is the maximum;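 note: activators score as hits since higher reporter transcript over DMSO is fitted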). Particulars: HepG2 Attagene TRANS GR reporter, mRNA transcription. A digest of the protocol:
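Exogenous NR-GAL4 fusion activity was assessed through induced GAL4-UAS reporter transcripts in transfected human HepG2 cells, quantified after 24 h by RT-PCR and fluorescent capillary electrophoresis with DMSO as baseline.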

Experiment [19] can be described thus: ATG_NF_kB_CIS: Attagene CIS-FACTORIAL HepG2 Assay for human Nuclear Factor Kappa B (NF-kB) (AID 2282991). The following applies: HepG2 Attagene cis-factorial NF-kB reporter mRNA; actives raise or lower the signal. In a few lines:
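Endpoint from a 52-component multiplexed HepG2 reporter panel: cis-regulated transcription units transiently transfected, 24 h dosing, reporter mRNA quantified by RT-PCR and capillary electrophoresis, scored as increase or decrease against DMSO.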

The structures appear in SMILES notation. Several values for one entry are separate records, joined by “and”; a condition that tells them apart may be missing. Equal values may be shown once. Results filed as inconclusive are left out. More than one record can exist for a structure, and the calls need not agree. Activity calls are given as the source filed them. Rule for the calls, unless noted: active = hit-call score of the fitted dose curve at least 0.9, where 1 is the maximum; inactive = score below 0.9.

Chain of Bile acid receptor (Homo sapiens) (Q96RI1 whole entry, looked up, the tested form may be a part): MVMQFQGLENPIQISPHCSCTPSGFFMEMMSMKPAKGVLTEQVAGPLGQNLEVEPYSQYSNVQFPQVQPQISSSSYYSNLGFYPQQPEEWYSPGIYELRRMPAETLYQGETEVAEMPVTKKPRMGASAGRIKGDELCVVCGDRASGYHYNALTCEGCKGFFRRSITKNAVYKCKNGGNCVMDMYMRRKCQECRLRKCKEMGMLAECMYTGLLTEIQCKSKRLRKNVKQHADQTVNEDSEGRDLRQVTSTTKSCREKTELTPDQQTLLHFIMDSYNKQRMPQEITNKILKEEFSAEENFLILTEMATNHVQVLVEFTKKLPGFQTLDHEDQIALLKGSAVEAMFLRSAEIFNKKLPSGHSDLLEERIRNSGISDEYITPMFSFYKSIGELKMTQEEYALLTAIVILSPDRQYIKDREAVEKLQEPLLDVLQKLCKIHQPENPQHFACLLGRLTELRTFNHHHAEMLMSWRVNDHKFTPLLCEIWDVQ
Chain of Nuclear respiratory factor 1 (Homo sapiens) (Q16656 whole entry, looked up): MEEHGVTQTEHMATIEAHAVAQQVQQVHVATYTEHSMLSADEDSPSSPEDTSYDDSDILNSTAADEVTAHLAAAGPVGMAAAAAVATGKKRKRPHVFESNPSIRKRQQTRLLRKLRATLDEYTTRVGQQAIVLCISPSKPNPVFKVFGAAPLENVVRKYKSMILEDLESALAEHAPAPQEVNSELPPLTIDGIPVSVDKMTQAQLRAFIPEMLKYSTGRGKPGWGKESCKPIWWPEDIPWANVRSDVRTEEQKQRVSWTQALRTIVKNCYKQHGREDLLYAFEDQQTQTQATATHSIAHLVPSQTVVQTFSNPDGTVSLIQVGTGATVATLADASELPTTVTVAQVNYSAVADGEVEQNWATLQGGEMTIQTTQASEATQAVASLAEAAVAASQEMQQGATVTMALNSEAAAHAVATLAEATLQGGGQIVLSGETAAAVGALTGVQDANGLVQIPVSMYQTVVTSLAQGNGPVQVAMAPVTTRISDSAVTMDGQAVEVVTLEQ
Chain of Nuclear receptor subfamily 4 group A member 2 (Homo sapiens) (P43354 whole entry, looked up, the tested form may be a part): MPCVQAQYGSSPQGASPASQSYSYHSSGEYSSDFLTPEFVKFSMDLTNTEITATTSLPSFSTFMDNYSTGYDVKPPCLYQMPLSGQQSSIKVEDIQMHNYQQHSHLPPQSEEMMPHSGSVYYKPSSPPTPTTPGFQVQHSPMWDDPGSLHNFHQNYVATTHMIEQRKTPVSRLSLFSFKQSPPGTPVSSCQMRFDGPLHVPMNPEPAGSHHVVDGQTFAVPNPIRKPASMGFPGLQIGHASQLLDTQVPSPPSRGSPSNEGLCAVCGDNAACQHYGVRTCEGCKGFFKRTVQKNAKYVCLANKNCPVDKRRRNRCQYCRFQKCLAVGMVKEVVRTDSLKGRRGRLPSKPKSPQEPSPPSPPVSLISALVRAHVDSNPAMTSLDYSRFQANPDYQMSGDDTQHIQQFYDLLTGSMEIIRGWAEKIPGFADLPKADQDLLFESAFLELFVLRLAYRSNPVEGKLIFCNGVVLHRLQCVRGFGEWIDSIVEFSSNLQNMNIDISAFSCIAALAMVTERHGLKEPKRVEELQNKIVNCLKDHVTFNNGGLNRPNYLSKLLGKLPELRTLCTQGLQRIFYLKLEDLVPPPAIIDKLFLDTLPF
Chain of Oxysterols receptor LXR-alpha (Homo sapiens) (Q13133 whole entry, looked up, the tested form may be a part): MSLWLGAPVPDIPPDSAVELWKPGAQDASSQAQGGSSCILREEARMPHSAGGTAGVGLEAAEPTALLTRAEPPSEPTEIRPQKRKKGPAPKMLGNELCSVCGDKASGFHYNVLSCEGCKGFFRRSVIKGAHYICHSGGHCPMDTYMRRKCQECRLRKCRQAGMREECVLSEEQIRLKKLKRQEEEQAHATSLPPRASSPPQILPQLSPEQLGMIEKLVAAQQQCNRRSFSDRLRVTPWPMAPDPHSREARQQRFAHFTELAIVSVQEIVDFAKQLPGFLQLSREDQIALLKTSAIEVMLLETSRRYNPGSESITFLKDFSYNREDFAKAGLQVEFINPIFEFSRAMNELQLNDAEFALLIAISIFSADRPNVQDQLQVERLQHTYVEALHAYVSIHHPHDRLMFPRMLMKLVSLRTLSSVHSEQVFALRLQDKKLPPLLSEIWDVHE
Chain of Hepatocyte nuclear factor 4-alpha (Homo sapiens) (P41235 whole entry, looked up, the tested form may be a part): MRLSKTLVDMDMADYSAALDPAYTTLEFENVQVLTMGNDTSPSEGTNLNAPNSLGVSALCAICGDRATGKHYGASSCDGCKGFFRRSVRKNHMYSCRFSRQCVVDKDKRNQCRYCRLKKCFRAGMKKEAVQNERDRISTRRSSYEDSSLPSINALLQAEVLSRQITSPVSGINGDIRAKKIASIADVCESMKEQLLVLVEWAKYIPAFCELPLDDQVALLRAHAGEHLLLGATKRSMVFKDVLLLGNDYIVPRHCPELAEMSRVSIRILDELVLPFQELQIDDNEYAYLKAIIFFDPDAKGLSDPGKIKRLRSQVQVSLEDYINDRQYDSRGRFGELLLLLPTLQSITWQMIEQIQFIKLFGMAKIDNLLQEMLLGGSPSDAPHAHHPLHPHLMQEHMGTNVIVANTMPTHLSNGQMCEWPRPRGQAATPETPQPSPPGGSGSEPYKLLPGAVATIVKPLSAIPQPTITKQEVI
Chain of Myc proto-oncogene protein (Homo sapiens) (P01106 whole entry, looked up): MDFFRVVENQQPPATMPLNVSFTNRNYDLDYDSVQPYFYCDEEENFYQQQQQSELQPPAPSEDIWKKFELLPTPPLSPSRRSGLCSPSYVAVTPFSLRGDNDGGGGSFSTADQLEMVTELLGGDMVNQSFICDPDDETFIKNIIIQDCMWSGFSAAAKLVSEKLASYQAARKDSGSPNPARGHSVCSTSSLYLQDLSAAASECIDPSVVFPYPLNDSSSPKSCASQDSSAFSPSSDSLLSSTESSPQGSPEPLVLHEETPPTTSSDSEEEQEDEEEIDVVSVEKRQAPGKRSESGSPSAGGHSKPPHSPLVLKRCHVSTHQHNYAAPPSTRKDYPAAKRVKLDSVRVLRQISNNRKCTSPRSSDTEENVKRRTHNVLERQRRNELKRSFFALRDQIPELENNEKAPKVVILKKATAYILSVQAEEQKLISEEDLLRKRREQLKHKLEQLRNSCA
Chain of Glucocorticoid receptor (Homo sapiens) (P04150 whole entry, looked up, the tested form may be a part): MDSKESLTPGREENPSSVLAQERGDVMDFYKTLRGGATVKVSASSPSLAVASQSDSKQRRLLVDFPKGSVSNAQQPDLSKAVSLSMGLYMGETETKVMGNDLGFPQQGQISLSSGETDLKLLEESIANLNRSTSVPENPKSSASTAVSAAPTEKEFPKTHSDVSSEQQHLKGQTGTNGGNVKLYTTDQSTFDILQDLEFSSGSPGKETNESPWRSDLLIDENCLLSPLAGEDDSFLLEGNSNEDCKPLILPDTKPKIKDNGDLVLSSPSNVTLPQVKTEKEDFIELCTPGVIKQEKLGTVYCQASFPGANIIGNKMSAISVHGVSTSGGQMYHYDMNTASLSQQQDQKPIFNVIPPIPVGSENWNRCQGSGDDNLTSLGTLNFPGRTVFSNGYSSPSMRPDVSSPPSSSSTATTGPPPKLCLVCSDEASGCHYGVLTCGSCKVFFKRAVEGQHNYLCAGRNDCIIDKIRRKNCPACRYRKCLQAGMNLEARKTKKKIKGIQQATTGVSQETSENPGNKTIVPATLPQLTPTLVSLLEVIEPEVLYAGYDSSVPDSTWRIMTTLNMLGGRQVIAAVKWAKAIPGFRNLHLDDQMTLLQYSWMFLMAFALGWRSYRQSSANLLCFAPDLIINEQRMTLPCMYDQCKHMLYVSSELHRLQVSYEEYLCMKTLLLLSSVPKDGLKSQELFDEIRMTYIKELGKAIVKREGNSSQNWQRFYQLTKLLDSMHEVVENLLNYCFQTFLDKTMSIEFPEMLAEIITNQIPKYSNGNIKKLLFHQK
Chain of Transcriptional activator Myb (Homo sapiens) (P10242 whole entry, looked up): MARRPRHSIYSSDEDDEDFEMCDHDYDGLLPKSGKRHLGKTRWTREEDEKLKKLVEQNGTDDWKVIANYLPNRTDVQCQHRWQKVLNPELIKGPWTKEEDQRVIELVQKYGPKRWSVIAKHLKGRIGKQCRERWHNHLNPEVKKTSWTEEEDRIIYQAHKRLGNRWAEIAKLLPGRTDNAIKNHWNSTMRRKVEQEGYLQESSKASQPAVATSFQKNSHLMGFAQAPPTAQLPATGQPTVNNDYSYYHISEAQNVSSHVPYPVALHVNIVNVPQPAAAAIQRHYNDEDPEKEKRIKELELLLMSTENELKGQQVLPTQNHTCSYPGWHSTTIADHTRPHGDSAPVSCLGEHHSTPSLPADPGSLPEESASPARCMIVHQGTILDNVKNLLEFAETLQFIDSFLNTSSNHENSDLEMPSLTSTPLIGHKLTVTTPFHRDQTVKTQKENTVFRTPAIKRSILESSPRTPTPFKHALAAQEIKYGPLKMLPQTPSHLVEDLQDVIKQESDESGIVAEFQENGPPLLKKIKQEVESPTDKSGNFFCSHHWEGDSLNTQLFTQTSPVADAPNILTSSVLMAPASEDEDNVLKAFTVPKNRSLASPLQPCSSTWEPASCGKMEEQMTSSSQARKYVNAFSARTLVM
Chain of Cellular tumor antigen p53 (Homo sapiens) (P04637 whole entry, looked up): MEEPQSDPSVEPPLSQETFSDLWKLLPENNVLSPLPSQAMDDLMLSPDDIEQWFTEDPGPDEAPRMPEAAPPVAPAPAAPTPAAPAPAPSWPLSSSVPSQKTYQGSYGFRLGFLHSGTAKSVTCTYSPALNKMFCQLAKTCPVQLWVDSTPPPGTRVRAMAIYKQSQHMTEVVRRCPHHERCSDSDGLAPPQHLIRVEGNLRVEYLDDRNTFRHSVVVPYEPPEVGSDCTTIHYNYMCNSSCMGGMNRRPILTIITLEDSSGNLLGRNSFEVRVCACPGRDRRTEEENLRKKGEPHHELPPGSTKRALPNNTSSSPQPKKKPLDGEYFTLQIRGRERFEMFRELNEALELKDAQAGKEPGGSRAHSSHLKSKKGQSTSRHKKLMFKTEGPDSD

On to `CC1(C)NC(=O)N(c2ccc([N+](=O)[O-])c(C(F)(F)F)c2)C1=O`, for which the compound was classed as inactive in experiment [1], in experiment [2], in experiment [3], in experiment [4], in experiment [5] and in [6]. The compound was classed as inactive in experiment [7], in experiment [8], in [9], in [10], in experiment [11] and in [12]. Also, the compound was classed as inactive in experiment [13], in [14], in experiment [15], in experiment [16] and in experiment [17]. The AC50 (usually the concentration giving half of the maximal activity seen) in [11] is 68.8 µM (active) and 22 µM (active) and 46 µM (active).

As for `CC(C)(c1cc(Br)c(O)c(Br)c1)c1cc(Br)c(O)c(Br)c1`, the compound was called inactive in experiment [18], in experiment [1], in [3], in experiment [4], in experiment [5] and in [6]. The result in experiment [7], in [8], in experiment [10], in [19] and in experiment [13] was inactive. Besides, the AC50 was 53.3 µM (active) in experiment [8]; 38.2 µM (active) in experiment [10]; 55.9 µM (active) and 57.6 µM (active) in [11]; 47 µM (active) and 40.3 µM (active) in experiment [12]; 22.9 µM (active) in experiment [13]; 31.1 µM (active) in [14]. For the same compound, the AC50 was 31.6 µM (active) in experiment [15], 32.1 µM (active) in experiment [16] and 30.1 µM (active) in experiment [17].

As to `COc1cccc([C@H](O)C2CCN(CCc3ccc(F)cc3)CC2)c1OC`, the call in [18], in [1], in experiment [5], in experiment [7], in experiment [8] and in experiment [9] was inactive. Further, the call in [10], in experiment [19], in [14], in experiment [15], in experiment [16] and in experiment [17] was inactive. The AC50 in experiment [11] was 140 µM (active); in experiment [12], 157 µM (active); in experiment [13] it was 100 µM (active).

With `O=C1c2ccccc2C(=O)N1CCc1noc(-c2ccc(CN3CCCCCC3)s2)n1`, the result in experiment [1], in [3], in experiment [4], in experiment [5], in experiment [6] and in experiment [7] was inactive. Moreover, the compound was called inactive in experiment [8], in experiment [9], in experiment [10], in experiment [19], in [12] and in experiment [13]. The result in [14], in experiment [15], in experiment [16] and in experiment [17] was inactive. Further, the concentration at half-maximal activity (AC50) in [11] was 23.1 µM (active).

As to `CCOC(=O)O[C@H](C)OC(=O)c1ccc2c(c1)cc(C(=O)NC1CCN(C(C)C)CC1)n2Cc1cc(-c2ccc(Cl)s2)on1`, the call in [18], in experiment [1], in experiment [4], in experiment [7], in experiment [8] and in experiment [10] was inactive. Besides, the compound was called inactive in experiment [19], in experiment [12] and in [13]. Moreover, the AC50 is 9.33 µM (active) in experiment [11]; 9.97 µM (active) in [14]; 6.09 µM (active) in experiment [15]; 5.69 µM (active) in [16]; 8.87 µM (active) in experiment [17].

On to `CCCCCCCCCCCC[N+](C)(C)C`, for which the outcome in experiment [1], in experiment [2], in experiment [3], in experiment [4], in experiment [5] and in experiment [6] was inactive. Besides, the compound was called inactive in experiment [7], in experiment [8], in experiment [9], in experiment [10], in [19] and in [12]. Also, the compound was classed as inactive in [13] and in experiment [14]. Further, the AC50 in [11] was 25.3 µM (active) and 18.9 µM (active); in experiment [12], 20 µM (active); in [15] it was 20 µM (active); in experiment [16], 25.8 µM (active); in experiment [17], 29.9 µM (active).
